Our source for the Potency values is PubChem BioAssay (NCATS).

Structures are written as SMILES. Records with an inconclusive call do not appear. Where a call stands in place of a potency, no number is given. Calls of active or inactive are those of the source. Calls come from the whole dose curve; as a rule, active = well fitted inhibition curve with a large enough effect; inconclusive = small, poorly fitted or top-dose-only effect; inactive = flat fitted curve, though single readings scatter.
Potency is the fitted concentration of half-maximal effect.

In the test the target is Voltage-gated inwardly rectifying potassium channel KCNH2 (Homo sapiens) (UniProt Q12809). The test can be described thus: qHTS Assay for Small Molecule Inhibitors of the Human hERG Channel Activity (AID 588834).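 Note: lower thallium flux fluorescence means stronger hERG block; nearly all actives have a fitted effect of over 50% in size.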 Particulars: U2OS BacMam hERG, FluxOR thallium flux fluorescence; series mostly up to 46.1 µM. An outline of the steps: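 Concentration-response qHTS measuring drop in thallium-sensitive dye signal. U2OS cells carrying BacMam hERG; compound exposure ~10 min, then stimulation buffer and 2 min read at 1 sec intervals.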
Chain of Voltage-gated inwardly rectifying potassium channel KCNH2 (Homo sapiens) (Q12809 whole entry, looked up): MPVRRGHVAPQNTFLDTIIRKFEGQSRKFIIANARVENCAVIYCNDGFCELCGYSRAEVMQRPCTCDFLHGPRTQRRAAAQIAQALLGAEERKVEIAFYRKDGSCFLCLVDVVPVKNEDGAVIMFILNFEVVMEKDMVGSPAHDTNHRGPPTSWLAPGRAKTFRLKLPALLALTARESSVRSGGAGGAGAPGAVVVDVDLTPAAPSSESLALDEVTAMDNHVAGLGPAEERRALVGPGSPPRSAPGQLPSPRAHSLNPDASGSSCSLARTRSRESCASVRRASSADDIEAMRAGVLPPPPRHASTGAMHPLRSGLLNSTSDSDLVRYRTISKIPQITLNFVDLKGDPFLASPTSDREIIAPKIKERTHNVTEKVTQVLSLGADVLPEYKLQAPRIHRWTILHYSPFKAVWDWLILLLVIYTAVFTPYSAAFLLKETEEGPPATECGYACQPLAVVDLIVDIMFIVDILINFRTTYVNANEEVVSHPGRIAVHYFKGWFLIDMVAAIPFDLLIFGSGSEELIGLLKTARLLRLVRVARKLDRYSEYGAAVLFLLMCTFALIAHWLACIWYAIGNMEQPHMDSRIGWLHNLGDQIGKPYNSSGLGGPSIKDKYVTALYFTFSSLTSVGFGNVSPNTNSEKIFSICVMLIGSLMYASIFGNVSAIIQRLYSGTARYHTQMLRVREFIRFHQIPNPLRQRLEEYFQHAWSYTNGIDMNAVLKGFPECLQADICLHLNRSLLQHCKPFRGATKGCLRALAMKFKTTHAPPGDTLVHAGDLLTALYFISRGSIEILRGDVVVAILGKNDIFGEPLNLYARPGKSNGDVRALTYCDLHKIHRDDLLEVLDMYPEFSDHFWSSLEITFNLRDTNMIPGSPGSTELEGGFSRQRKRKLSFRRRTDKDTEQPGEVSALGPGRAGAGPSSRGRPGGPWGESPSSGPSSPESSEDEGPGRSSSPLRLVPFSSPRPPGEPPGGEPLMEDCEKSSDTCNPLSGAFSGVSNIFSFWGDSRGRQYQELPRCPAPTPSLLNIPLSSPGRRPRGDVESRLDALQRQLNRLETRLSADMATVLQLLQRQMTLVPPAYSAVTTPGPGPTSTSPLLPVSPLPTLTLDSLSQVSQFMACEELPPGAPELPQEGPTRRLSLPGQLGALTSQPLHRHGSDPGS
Consider `C=CCN1C[C@H](C(=O)N(CCCN(C)C)C(=O)NCC)C[C@@H]2c3cccc4[nH]cc(c34)C[C@H]21`, for which the Potency entry is “inactive”.
Take `CC1(c2ccccc2)OC(C(=O)O)=CC1=O` (stereo not given): the Potency entry is “inactive”.
In the case of `CC(=O)N[C@@H](CC(C)C)C(=O)O` it was “inactive”; in that of `CO[C@@]1(NC(=O)C(C(=O)O)c2ccc(O)cc2)C(=O)N2C(C(=O)O)=C(CSc3nnnn3C)CO[C@@H]21` (stereo not given in full), “inactive”.
`CC(=O)[C@@]1(O)CC[C@H]2[C@@H]3C[C@H](C)C4=CC(=O)C=C[C@]4(C)[C@@]3(F)[C@@H](O)C[C@@]21C`: the Potency entry is “inactive”.
Consider `CC1(C)S[C@@H]2[C@H](NC(=O)C(C(=O)O)c3ccccc3)C(=O)N2[C@H]1C(=O)O` (stereo not given in full), for which the Potency result was “inactive”.
Take `O=C(NCC(O)CO)c1c(I)c(C(=O)NCC(O)CO)c(I)c(N(CCO)C(=O)CO)c1I` (stereo not given): the Potency result is “inactive”.
With `C/C=C/C(=O)N(CC)c1ccccc1C`, the Potency result was “inactive”.
Turning to `NS(=O)(=O)c1cc(C2(O)NC(=O)c3ccccc32)ccc1Cl` (stereo not given), the Potency result was “inactive”.
With `CN1C(=O)CC(c2ccccc2)C1=O` (stereo not given), the Potency entry is “inactive”.
`C/C=C1\[C@H]2C=C(C)C[C@]1(N)c1ccc(=O)[nH]c1C2`: the Potency entry was “inactive”.
Next, `CN[C@@H]1[C@H](O)[C@H](NC)[C@H]2O[C@@]3(O)C(=O)C[C@@H](C)O[C@H]3O[C@@H]2[C@H]1O`: “inactive”.
Consider `O=c1[nH]c(=O)n([C@H]2C[C@H](O)[C@@H](CO)O2)cc1I`, for which the Potency entry is “inactive”.
Consider `CC[C@]12CCCN3CCc4c(n(c5ccccc45)[C@@](O)(C(=O)OC)C1)[C@@H]32`, for which the Potency was 0.398 µM (active).
Take `CC(=O)OCC(=O)[C@@]1(O)CC[C@H]2[C@@H]3CCC4=CC(=O)C=C[C@]4(C)[C@@]3(F)[C@@H](O)C[C@@]21C`: the Potency result is “inactive”.
On to `CCN[C@H]1CN(CCCOC)S(=O)(=O)c2sc(S(N)(=O)=O)cc21`, for which the Potency result was “inactive”.
As to `C[N+]1(C)CCCC(OC(=O)C(O)(c2ccccc2)c2ccccc2)C1` (stereo not given), the Potency result is “inactive”.
On to `NC(=O)N[C@@H](CCC(=O)O)C(=O)O`, for which the Potency entry is “inactive”.
Turning to `O=C(O)C(S)C(S)C(=O)O` (stereo not given), the Potency result was “inactive”.
For the compound `OCCN1C[C@H](O)[C@@H](O)[C@H](O)[C@H]1CO`, the Potency result was “inactive”.
With `C[C@]1(Cn2ccnn2)[C@H](C(=O)O)N2C(=O)C[C@H]2S1(=O)=O`, the Potency result is “inactive”.
`CCOC(=O)OC(C)OC(=O)[C@@H]1N2C(=O)[C@@H](NC(=O)[C@H](N)c3ccccc3)[C@H]2SC1(C)C` (stereo not given in full): the Potency result is “inactive”.
In the case of `COC(=O)N/N=C/c1c[n+]([O-])c2ccccc2[n+]1[O-]` it was “inactive”; in that of `CCOC(=O)[C@H](CCc1ccccc1)N[C@@H](C)C(=O)N1Cc2cc(OC)c(OC)cc2C[C@H]1C(=O)O`, “inactive”.
As for `COc1ccccc1Oc1c(NS(=O)(=O)c2ccc(C(C)(C)C)cc2)nc(-c2ncccn2)nc1OCCO`, the Potency entry was “inactive”.
In the case of `CCOc1ccccc1O[C@H](c1ccccc1)[C@H]1CNCCO1` it was “inactive”.
As to `CC(=O)N1C[C@H](O)C[C@H]1C(=O)O`, the Potency result is “inactive”.
With `O=C(/C=C/c1ccc(O)c(O)c1)O[C@@H]1C[C@@](OC(=O)/C=C/c2ccc(O)c(O)c2)(C(=O)O)C[C@@H](O)[C@@H]1O`, the Potency entry is “inactive”.
On to `CN[C@@H]1[C@@H](O)[C@@H](O[C@@H]2[C@H](O)[C@H](O[C@H]3OC(CN)=CC[C@H]3N)[C@@H](N)C[C@H]2N)OCC1(C)O` (stereo not given in full), for which the Potency result is “inactive”.
For the compound `CC(C)=CCC[C@@](C)(O)[C@H]1CC=C(C)CC1`, the Potency entry was “inactive”.
In the case of `CC[C@H](C)[C@H](N)C(=O)O` it was “inactive”; in that of `COCC(=O)Nc1c(I)c(C(=O)NCC(O)CO)c(I)c(C(=O)N(C)CC(O)CO)c1I` (stereo not given), “inactive”; in that of `CCCCCOC(=O)Nc1nc(=O)n([C@@H]2O[C@H](C)[C@@H](O)[C@H]2O)cc1F`, “inactive”.
In the case of `Cc1ccc2c(c1)c1c3n2CCNC3CCC1` (stereo not given), the Potency entry is “inactive”.
Next, `CC1(C)[C@@H](OC(=O)CCC(=O)O)CC[C@]2(C)[C@H]3C(=O)C=C4[C@@H]5C[C@@](C)(C(=O)O)CC[C@]5(C)CC[C@@]4(C)[C@]3(C)CC[C@@H]12`: “inactive”.
